Screening data: PubChem BioAssay, NMMLSC
Most compounds without a hit are left out; they make up all but 1.2% or so of the library.
Avidin fluor: compound fluoresces at 488/530 nm on avidin beads; hit rate 0.38% among 220,000; compound fluorescence 488/530 nm, flow cytometry; stronger effect = higher value; fluorescence (KMESF) at 10 µM; in the data active = fluorescence above about 47
RGS8-Gao reg: human RGS8-Galphao interaction regulation; multiplexed bead flow cytometry, RGS8-Galphao binding; actives lie on both sides; AID 1423; P09471; hit rate 0.34% among 220,000; response (percent of control binding), % at 10 µM; in the data active = response below about 60% or above about 140%; inactive = in between;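 also: Galphao activated as the GDP aluminium fluoride complex binding bead-coupled RGS8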
Target sequence (P09471 whole entry, looked up): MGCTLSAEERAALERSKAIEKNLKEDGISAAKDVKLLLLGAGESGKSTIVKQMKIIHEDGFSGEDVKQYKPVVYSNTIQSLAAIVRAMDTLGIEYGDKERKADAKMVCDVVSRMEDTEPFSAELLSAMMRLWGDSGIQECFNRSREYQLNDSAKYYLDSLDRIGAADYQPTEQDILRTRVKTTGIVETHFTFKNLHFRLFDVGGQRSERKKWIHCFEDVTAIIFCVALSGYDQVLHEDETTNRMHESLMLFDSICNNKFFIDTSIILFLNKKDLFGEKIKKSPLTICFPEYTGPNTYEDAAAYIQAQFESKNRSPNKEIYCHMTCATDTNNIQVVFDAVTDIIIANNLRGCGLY
RGS16-Gao HTS: regulators of human RGS16-Galphao interaction; AID 1441; O15492+P09471; hit rate 0.38% among 220,000; bead-based flow cytometry RGS16-Galphao binding, fluorescence; actives lie on both sides; binding response (% of control), % at 10 µM;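 also: Galphao activated by GDP with aluminum fluoride before binding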
RGS4-Gao reg: human RGS4-Galphao interaction regulation; Multiplexed bead flow cytometry, RGS4-Galphao binding; actives lie on both sides; hit rate 0.33% among 220,000; binding response (% of control), % at 10 µM; in the data active = binding response below about 49% or above about 150%; inactive = in between;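 also: fluorescent Galphao activated with aluminum fluoride binding bead-coupled RGS4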
GSH fluor: GSH bead compound fluorescence profile; fluorescence (KMESF) at 10 µM; hit rate 0.25% among 190,000; GSH beads flow cytometry, compound fluorescence 488/530 nm; stronger effect = higher value; in the data active = fluorescence above about 89;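 also: glutathione beads carrying GST-tagged Bcl family fusion proteins plus one bare bead set; values are compound well signal with DMSO vehicle wells as background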
RGS7-Gao: regulators of human RGS7-Galphao interaction; Multiplexed bead flow cytometry, RGS7-Galphao binding; actives lie on both sides; binding response (% of control), % at 10 µM; hit rate 0.35% among 220,000; AID 1439; in the data active = binding response below about 49% or above about 150%; inconclusive = no clear call, values can overlap the other calls; inactive = in between;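 also: fluorescent Galphao held in activated GDP-AlF4 state binding bead-coupled RGS7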
RGS-Gao: regulators of human RGS4-Galphao interaction | shares compounds with RGS16-Gao HTS | multiplexed bead flow cytometry, RGS–Galpha-o binding | RGS4–Galpha-o binding response, % at 10 µM | hit rate 99% among 1,600 | AID 1504;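 also: fluorescently labeled Galpha-o bound to GDP with aluminium fluoride binding biotinylated RGS beads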
Avidin counter: interferes with biotinylated probe binding to avidin beads | shares compounds with RGS16-Gao HTS | streptavidin beads, fluorescein-biotin binding, flow cytometry | inhibition, % at 10 µM | 1,700 tested, under 10 active;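 active = inhibition above 50%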;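 also: median green fluorescence of gated singlet beads compared with DMSO control wells; 0% = DMSO wells and 100% = complete loss of bead fluorescence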
RGS8-Gao single: confirmation of regulators of human RGS8-Galphao interaction; shares compounds with RGS16-Gao HTS; bead-based flow cytometry RGS8-Galphao binding, fluorescence; actives lie on both sides; binding response (% of control), % at 10 µM; hit rate 3% among 1,700; AID 1836; in the data active = binding response below about 72% or above about 130%; inactive = in between;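 also: Galphao activated as GDP AlF4 complex before binding bead RGS8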
RGS7-Gao single: confirmation of regulators of human RGS7-Galphao interaction. hit rate 7.8% among 1,700. bead-based flow cytometry RGS7-Galphao binding; actives lie on both sides. shares compounds with RGS16-Gao HTS. response (percent of control binding), % at 10 µM; in the data active = response below about 75% or above about 130%; inactive = in between;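 also: fluorescent Galphao activated with GDP and aluminum fluoride binding bead-coupled RGS7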
RGS16-Gao single: RGS16-Galphao interaction regulation, single point confirmation | shares compounds with RGS16-Gao HTS | bead-based flow cytometry, RGS16-Galphao binding; actives lie on both sides | response (% of control binding), % at 10 µM | hit rate 4% among 1,700; in the data active = response below about 74% or above about 130%; inactive = in between;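 also: Galphao activated as the GDP aluminium fluoride complex binding bead-coupled RGS16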
RGS4-Gao single: confirmation of regulators of human RGS4-Galphao interaction | AID 1840 | shares compounds with RGS16-Gao HTS | hit rate 4% among 1,700 | RGS4-Galphao binding, multiplexed bead flow cytometry; actives lie on both sides | binding response (% of control), % at 10 µM; in the data active = binding response below about 74% or above about 130%; inactive = in between
RGS19-Gao single: confirmation of regulators of human RGS19-Galphao interaction; bead-based flow cytometry RGS19-Galphao binding; actives lie on both sides; response (percent of control binding), % at 10 µM; hit rate 5% among 1,700; AID 1841; shares compounds with RGS16-Gao HTS; in the data active = response below about 50% or above about 160%; inactive = in between;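 also: 100% = no compound control and 0% = blank background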
Target sequence (P09471 whole entry, looked up): as above
Target sequence (P49795 whole entry, looked up): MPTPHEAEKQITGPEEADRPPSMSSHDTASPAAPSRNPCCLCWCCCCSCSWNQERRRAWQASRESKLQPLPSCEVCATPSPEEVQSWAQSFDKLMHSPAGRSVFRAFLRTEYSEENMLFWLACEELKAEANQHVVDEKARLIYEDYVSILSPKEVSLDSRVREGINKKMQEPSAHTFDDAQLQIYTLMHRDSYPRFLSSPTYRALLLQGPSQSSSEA
The depositor's hits bear a star; ? = inconclusive; . = not tested or not shown; [ ] = dose if it differs, or a comment. Unless noted, no rule for the calls is given here.

SMILES	Avidin fluor	RGS8-Gao reg	RGS16-Gao HTS	RGS4-Gao reg	GSH fluor	RGS7-Gao	others
C=CCn1c(O)c(C(C)=NCCc2ccccc2)c(=O)[nH]c1=O	51*	102	99	99	24	99
COc1ccc(C(c2c(O)c3ccccc3oc2=O)c2c(C)n(C)n(-c3ccccc3)c2=O)cc1 (configuration not stated)	13	100	92	96	23	94
O=C1CN=C(c2ccccc2)c2cc(Br)ccc2N1Cc1cc(=O)n2ccccc2n1	23	104	111	106	184*	107
CC1(C)CSC(Nc2ccc(F)c(Cl)c2)=N1	7	105	109	104	253*	103
COc1ccc(C(O)P(=O)(OC(C)C)OC(C)C)cc1 (configuration not stated)	19	99	103	107	.	?
[N-]=[N+]=NC1C[C@H](n2ccc(=O)[nH]c2=O)O[C@@H]1CO (some centres not stated)	10	101	97	101	23	103
CN(C)CCN=Cc1c(O)n(-c2cccc(C(F)(F)F)c2)c(=O)[nH]c1=O	10	98	109	100	266*	97
Brc1ccc(CN2CCNCC2)s1	8	99	101	100	269*	100
Cc1ccc2c(c1)CC1(CN2C)C(=O)NC(=O)N(c2ccc(C)c(C)c2)C1=O (configuration not stated)	6	118	143	113	256*	109
CCOC(=O)c1c(C)n(Cc2ccc3c(c2)OCO3)c2ccc(O)cc12	7	97	95	94	249*	92
Cc1nc(SCc2c(Cl)cccc2Cl)nc(OC(=O)N(C)C)c1C	6	99	98	100	.	?
CCCCn1c(O)c(C(=O)/C=C/c2c[nH]c3ccccc23)c(=O)[nH]c1=O	6	98	98	97	.	?
O=c1[nH]c(O)c(/C=C2\C=NN=C2c2ccccc2)c(=O)[nH]1	5	84	84	93	266*	87
CN(C)P(=O)(NC(=O)c1cccn1C)N(C)C	14	102	102	104	8	105
O=c1[nH]c(=O)n(Cc2ccc(F)cc2)c(O)c1C=NCCCO	122*	97	107	110	17	156*[activator]	RGS-Gao=110*;Avidin counter=-1;RGS8-Gao single=98;RGS7-Gao single=95;RGS16-Gao single=96;RGS4-Gao single=97;RGS19-Gao single=99
CCC(=NCCN1CCOCC1)c1c(O)n(-c2ccccc2C)c(=O)[nH]c1=O	11	110	150	105	26	106
O=c1[nH]c(=S)[nH]c(O)c1N=Nc1ccc(S(=O)(=O)N2CCOCC2)cc1	-4	0.7*	-19*	-36*	.	?	Avidin counter=-1;RGS8-Gao single=99;RGS7-Gao single=98;RGS16-Gao single=99;RGS4-Gao single=99;RGS19-Gao single=89
CC(=NCC1CCCO1)c1c(O)n(C)c(=O)n(C)c1=O (configuration not stated)	7	54*	-18*	-9.3*	10	31*	Avidin counter=-1;RGS8-Gao single=101;RGS7-Gao single=92;RGS16-Gao single=99;RGS4-Gao single=98;RGS19-Gao single=96
N#CCCn1cc(C(=O)Nc2ccccc2Br)c(-c2ccc([N+](=O)[O-])cc2)n1	8	101	99	101	19	101
S=C1CN=C(c2ccccc2Cl)c2cc(Cl)ccc2N1	5	100	100	95	119*	94
COC(=O)c1c(C)n(Cc2ccc3c(c2)OCO3)c2ccc(O)cc12	41	100	113	106	49	104
CCOP(=O)(OCC)C(O)c1ccc(OC)cc1 (configuration not stated)	.	.	.	.	.	.	Avidin counter=1;RGS8-Gao single=96;RGS7-Gao single=87;RGS16-Gao single=93;RGS4-Gao single=91;RGS19-Gao single=69
O=c1oc2ccccc2c(O)c1[C@H]1c2ccc(O)cc2Oc2c1c(=O)oc1ccccc21	7	101	95	98	.	?
O=C(COc1ccc2ccccc2c1)N1CCN(CC2CC3C=CC2C3)CC1 (configuration not stated)	50*	104	110	100	17	112
CN(C)P(=NC(=S)c1cccn1C)(N(C)C)N(C)C	58*	101	107	107	27	116
SMILES	Avidin fluor	RGS8-Gao reg	RGS16-Gao HTS	RGS4-Gao reg	GSH fluor	RGS7-Gao	others
CCOP(=O)(Cc1cc(C(C)=O)c(C)o1)OCC	7	101	99	99	.	?
Cc1c(C(c2ccc(F)cc2)c2c(O)c3ccccc3oc2=O)c(=O)n(-c2ccccc2)n1C (configuration not stated)	3	46*	84	67	21	38*	RGS-Gao=67*;Avidin counter=0;RGS8-Gao single=108;RGS7-Gao single=110;RGS16-Gao single=113;RGS4-Gao single=106;RGS19-Gao single=112
Cc1cc(Cl)ccc1C(=O)C1CCCN(C2CCSCC2)C1 (configuration not stated)	11	99	102	99	11	93
c1ccc(CCn2nnnc2CN2CCC(n3nnc4ccccc43)CC2)cc1	6	161*[activator]	434	131	7	128	RGS-Gao=131*;Avidin counter=-1;RGS8-Gao single=105;RGS7-Gao single=105;RGS16-Gao single=105;RGS4-Gao single=103;RGS19-Gao single=106
O=c1[nH]c(=O)n(Cc2ccc(F)cc2)c(O)c1C=NCCCn1ccnc1	37	102	99	98	17	97
COc1ccccc1-n1c(O)c(C=Nc2c(C)n(C)n(-c3ccccc3)c2=O)c(=O)[nH]c1=O	8	102	100	99	261*	102
CC1(C)CN=C(Nc2ccc(F)c(Cl)c2)S1	3	102	105	105	.	?
C=CCn1c(O)c(C=NCCN(C)C)c(=O)[nH]c1=O	16	102	97	93	4	93
O=[N+]([O-])c1cccc(CN2CCN(Cc3ccc(Br)cc3)CC2)c1	11	88	83	84	15	?
COc1ccc(C(=O)C23CN4CN(CN(C4)C2)C3)cc1	51*	104	113	102	10	116
O=c1[nH]c(O)c(N=Nc2ccc(S(=O)(=O)N3CCOCC3)cc2)c(=O)[nH]1	8	97	97	98	8	97
